Screening results: PubChem BioAssay, National Center for Advancing Translational Sciences (NCATS)
Sampled rows, rich in hits. Any-hit rate of the full collection: about 3.1%.
TRb-SRC2 inh – disrupts binding of human TR beta to SRC2; AID 1469; TRbeta-SRC2 peptide binding, fluorescence polarization; receptor liganded with 1 µM T3; P10828; 280,000 tested, 0.065% active; Potency, µM (highest dose often 106 µM), for the others: at the highest dose activity change, negative = inhibition, most hits filed as inhibitors;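 note: plate controls were bound peptide for no effect and peptide without receptor for full effect; nearly all actives have a fitted effect of over 50% in size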
Target sequence (P10828 whole entry, looked up): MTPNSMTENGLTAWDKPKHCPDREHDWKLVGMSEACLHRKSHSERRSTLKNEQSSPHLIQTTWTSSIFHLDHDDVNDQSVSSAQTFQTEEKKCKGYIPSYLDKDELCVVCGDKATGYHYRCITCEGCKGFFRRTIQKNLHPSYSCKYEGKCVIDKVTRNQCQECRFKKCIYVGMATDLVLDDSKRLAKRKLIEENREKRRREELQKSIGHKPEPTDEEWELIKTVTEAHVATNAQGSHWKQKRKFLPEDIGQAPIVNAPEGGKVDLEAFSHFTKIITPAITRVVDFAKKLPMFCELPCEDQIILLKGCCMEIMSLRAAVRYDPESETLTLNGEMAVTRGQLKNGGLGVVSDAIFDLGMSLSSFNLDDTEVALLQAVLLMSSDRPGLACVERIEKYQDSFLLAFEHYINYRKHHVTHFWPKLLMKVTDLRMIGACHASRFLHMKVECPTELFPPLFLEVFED
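Compounds were added to 0.6 uM TRb ligand-binding domain and 20 nM Texas Red-labeled SRC2 peptide in Tris buffer containing 1 uM T3, incubated 5 hr at ambient temperature, then read by fluorescence polarization.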
Tau fibril FP – inhibitors of human tau fibril formation; P10636; K18 P301L tau heparin fibrillization, Alexa594 FP, 6 h; Potency, µM (doses to about 57.7 µM), inactives show at the highest dose activity, negative = inhibition, usual class: inhibitors; 280,000 tested, 0.39% active; note: nearly all actives have a fitted effect of over 55% in size
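Heparin (20 uM) drove fibril formation of recombinant tau K18 P301L, 15 uM unlabeled with 0.24 uM Alexa 594 label, for 6 hr at 37 C in 100 mM sodium acetate pH 7. Fluorescence polarization (555/632 nm) read 1 hr after 30 uM ThT.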
Tau ThT inhib – inhibitors of human tau fibril formation, thioflavin T binding; P10636; recombinant tau K18 P301L, heparin-induced fibrillization, ThT fluorescence; Potency, µM (doses to about 57.4 µM), without a hit: top-dose activity, negative = inhibition, hits mostly inhibitors; 270,000 tested, 2.1% active; AID 1460; note: nearly all actives have a fitted effect of over 55% in size
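Recombinant human tau K18 fragment […] carrying P301L, 15 uM unlabeled plus 0.24 uM Alexa 594-labeled, was fibrillized with 20 uM heparin in 100 mM sodium acetate pH 7 for 6 hr at 37 C; 30 uM ThT fluorescence read after 1 hr.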
Tau fluor counter – counter-screen for tau fibril formation inhibitors; tau K18 P301L Alexa594 fluorescence, heparin fibrillization; Potency, µM (doses to about 57.7 µM), for the others: at the top dose activity change, negative = decrease; 280,000 tested, 0.93% active; note: nearly all actives have a fitted effect of over 55% in size
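Human tau K18 P301L (15 uM unlabeled, 0.24 uM Alexa 594-labeled) in 100 mM sodium acetate pH 7 with 20 uM heparin, 6 hr at 37 C. ThT 30 uM added, 1 hr ambient; Alexa 594 FP and total fluorescence read at 555/632 nm.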
TR SRC2 fluor cs – Texas Red fluorescence interference in TRb-SRC2 counter-screen | TRb/SRC2 Texas Red total fluorescence interference | 280,000 tested, 0.29% active | Potency, µM (top dose mostly 106 µM), without a hit: top-dose fluorescence change, negative = quenching | AID 1479; active = well fitted curve in either direction with a large enough effect; inconclusive = small, poorly fitted or top-dose-only effect
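Human TRb ligand-binding domain at 0.6 uM with 20 nM Texas Red SRC2 peptide in Tris buffer containing 1 uM T3 and 5% DMSO, incubated with compound 5 h at ambient temperature. Total fluorescence (555/632 nm) calculated as parallel + 2 × perpendicular.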
The depositor's hits bear a star; ? = inconclusive; · = not tested or not shown; [ ] = remark or other dose. Unless noted, calls come from the whole dose curve; as a rule, active = well fitted curve in the direction sought with a large enough effect; inconclusive = small, poorly fitted or top-dose-only effect, or another doubt; inactive = no such curve, though single readings can be large; an effect the other way counts as inactive or inconclusive. Unless noted, % is set by controls: 0 for no effect and ±100 for the full control effect; potency is the fitted concentration of half-maximal effect.

SMILES	TRb-SRC2 inh	Tau fibril FP	Tau ThT inhib	Tau fluor counter	TR SRC2 fluor cs
O=S(=O)(/N=C(\Sc1ccc(Cl)cc1)c1ccccc1)c1ccccc1	-13%	?	35µM*	-11%	-1%
CC(C)O.CC(C)O.CC(C)O.CC(C)O.[Ti]	-2%[201 µM]	·	·	·	-2%[201 µM]
CC[n+]1ccccc1/C=C/c1ccc(N(C)C)cc1	6%	3%	14µM*	8%	4%
N=c1c(-c2nc3ccccc3[nH]2)cc(C(=O)c2cccs2)nn1-c1ccccc1	-6%	-4%	-2%	-4%	0%
CC(=O)c1ccc(NC(=S)Nc2ccc(Br)c(Cl)c2)cc1	-4%	?	9%	?	-5%
Cc1c(N2C(=O)c3ccccc3C2=O)c(=O)n(-c2ccccc2)n1C	-3%	9%	13%	7%	-1%
COC(=O)C1CSC(C(=O)OC)N1C(=O)CN1CCN(c2ccc(OC)cc2)CC1 (configuration not stated)	3%	-2%	-7%	-4%	-1%
CC(C)c1ccc(NNC(=O)C2CCC2)cc1	-4%	0%	-8%	-17%	-1%
Cc1[nH]c2ccccc2c1/C=N/NC(=O)c1cccc(S(=O)(=O)Nc2ccccc2Cl)c1	3%	?	?	11µM*[quencher]	-21%
Cc1ccc(NC(=O)c2sc3nc(-c4cccs4)ccc3c2N)cc1F	0%	-9%	?	?	-3%
COc1ccccc1CN1C(=O)C(=O)c2cccc(C)c21	-3%	4%	-14%	-4%	1%
O=C(NCCSc1c(-c2ccccc2)[nH]c2ccccc12)c1cc2ccccc2oc1=O	4%	-12%	?	7.1µM*[quencher]	-2%
Cc1ccc(Sc2ccc(/C=C3/C(=O)NN(c4ccccc4)C3=O)o2)cc1	-5%	-13%	13µM*	?	-1%
COc1ccc(CCNC(=O)Cn2c(=O)cc(C(F)(F)F)c3c(C)nn(C)c32)cc1OC	0%	4%	-2%	3%	-21%
Nc1ccc(N(CCO)CCO)cc1	?	16µM*	11µM*	?	28%
NC(=O)c1c(NC(=O)c2cccs2)sc2c1CCCCCC2	-1%	1%	-12%	-18%	-3%
COc1ccccc1NS(=O)(=O)c1cc([N+](=O)[O-])ccc1N/N=C/c1c[nH]c2ccccc12	-16%	4%	2.8µM*	-78%	-2%
CCOC(=O)c1c(C)[nH]c(C2=NNC(=Nc3cccc(Cl)c3)SC2)c1C	-9%	?	13µM*	?	-6%
CCOC(=O)N1CCC(NC(=O)C2CCN(C(=O)N3CC(C)Oc4ccc(C)cc43)CC2)CC1 (configuration not stated)	-14%	7%	1%	4%	3%
Cc1ccccc1NC(=O)COC(=O)c1ccc(S(C)(=O)=O)c([N+](=O)[O-])c1	-9%	-2%	13µM*	?	-6%
CN(c1cccc(NC(=O)Nc2cccc(Cl)c2)c1)S(C)(=O)=O	5%	?	-6%	?	-1%
Cc1cc(-c2ccc(N=Nc3ccc4c(S(=O)(=O)O)cc(S(=O)(=O)O)c(N)c4c3O)c(C)c2)ccc1N=Nc1ccc2c(S(=O)(=O)O)cc(S(=O)(=O)O)c(N)c2c1O	25µM*	3.2µM*	1.4µM*	0.79µM*[quencher]	18µM*[fluorescent]
O=C(OC1Cc2c(O)cc(O)cc2OC1c1cc(O)c(O)c(O)c1-c1c(C2Oc3cc(O)cc(O)c3CC2OC(=O)c2cc(O)c(O)c(O)c2)cc(O)c(O)c1O)c1cc(O)c(O)c(O)c1 (configuration not stated)	6%	?	25µM*	14µM*[quencher]	-28%
CCOC(=O)c1sc2ccccc2c1S(=O)(=O)Nc1ccc(N(C)C)cc1	-8%	16%	?	?	0%
CC1(C)C(=O)Nc2ccccc2N1C(=O)CSc1nc(-c2ccccc2)cs1	-8%[53 µM]	1%	6%	5%	32µM*[quencher]
COc1ccc2[nH]c(-c3ccccc3)cc2c1	2%	9%	?	13µM*[quencher]	-1%
CCN1/C(=C2\C(=O)N(C)C(=S)N2C)C=Cc2cc(OC)ccc21	1%	-9%	-18%	-9%	9%
